# Hits are enriched below; roughly 6.1% of the tested compounds scored in any of these assays.
# DRD3 antagonist = qHTS of D3 Dopamine Receptor Antagonist: qHTS; D(3) dopamine receptor (Homo sapiens), P35462; D3R cells, DiscoveRx beta-arrestin luminescence, antagonist mode; stronger effect = lower value; max response, negative = inhibition, %; 360,000 compounds, 2.5% hits; AID 652054, 2013; in the data active means max response below about -50%; inconclusive means no clear call, values can overlap the other calls; further: on the % scale 0 is the no-effect control and ±100 the full control effect
#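 Cells plated overnight at 1500 cells/well, then exposed to library compounds with dopamine controls for 90 minutes at 37 degrees C. DiscoveRx reagent added for 30–60 minutes at room temperature; luminescence read, quantitative HTS format.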
# DRD3 agonist = qHTS of D3 Dopamine Receptor Agonist: qHTS; D(3) dopamine receptor (Homo sapiens), P35462; max activation, %; 410,000 compounds, 0.58% hits; D3R DiscoveRx beta-arrestin cells, luminescence, 90 min; in the data active means max activation above about 30%; further: 0% is about no effect
#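 Agonist-mode cell screen: cells plated at 1500/well and incubated overnight at 37 °C, then exposed to library compounds for 90 min at 37 °C. Detection reagent was added for 30–60 min at room temperature, and luminescence was read.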
# D1 antagonist = Antagonist of Human D 1 Dopamine Receptor: qHTS | HEK293 TREx D1 cells, calcium flux, dopamine EC80; stronger effect = lower value | activity change, negative = inhibition, % at 10 µM | 360,000 compounds, 3.2% hits; in the data active means activity change below about -30%; further: on the % scale 0 is the no-effect control and ±100 the full control effect
# Target sequence (P21728 whole entry, looked up): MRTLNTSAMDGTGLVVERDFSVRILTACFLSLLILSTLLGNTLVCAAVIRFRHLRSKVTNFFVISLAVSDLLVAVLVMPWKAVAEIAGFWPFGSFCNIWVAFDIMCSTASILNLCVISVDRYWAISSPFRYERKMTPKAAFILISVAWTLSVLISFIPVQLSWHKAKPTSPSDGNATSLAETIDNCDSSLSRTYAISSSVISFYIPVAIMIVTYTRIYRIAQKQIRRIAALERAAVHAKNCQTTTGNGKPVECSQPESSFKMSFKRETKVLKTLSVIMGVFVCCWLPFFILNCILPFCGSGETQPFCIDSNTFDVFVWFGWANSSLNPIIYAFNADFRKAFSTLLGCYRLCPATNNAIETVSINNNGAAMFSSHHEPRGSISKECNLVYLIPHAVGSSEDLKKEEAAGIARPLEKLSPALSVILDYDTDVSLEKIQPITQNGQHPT
#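 Calcium flux readout: force-coupled, inducible Hek293 Trex D1 line, cells induced overnight at 30 C with tetracycline, dye-loaded 30–90 min at RT. Antagonism scored against EC80 dopamine challenge given 180 s after compound.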
# D1 agonist = Allosteric Agonists of the Human D1 Dopamine Receptor: qHTS; HEK293 T-REx D1 cells, calcium flux, agonist mode; 360,000 compounds, 1% hits; D(1A) dopamine receptor (Homo sapiens), P21728; activation, % at 2 µM; in the data active means activation above about 30%; further: 0% is about no effect
#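 Agonism was scored from calcium flux recorded over 180 s (1 read/s) after pintool compound addition, following a 10-cycle baseline. Cells were inducible force-coupled HEK293 TREx D1, plated overnight at 30 C and loaded with no-wash calcium dye.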
# D1 potentiator = Potentiators of Human D1 Dopamine Receptor: qHTS; D(1A) dopamine receptor (Homo sapiens), P21728; HEK293 TREx D1 cells, calcium flux, dopamine EC20 potentiation; potentiation, % at 10 µM; 360,000 compounds, 0.036% hits; AID 504651, 2011; in the data active means potentiation above about 30%; further: 0% is about no effect
# * = called active by the depositor; ? = inconclusive; nt = not tested or not shown; ! = not active in a repeat.
SMILES,DRD3 antagonist,DRD3 agonist,D1 antagonist,D1 agonist,D1 potentiator
CCOC(=O)C[N+](C)(C)CCOC1CC2CCC1(C)C2(C)C (centres undefined),-4.7,4.2,-7.9,4.1,-2.7
O=S(=O)(NCc1nc2cccnc2n1Cc1ccccc1Cl)c1ccc2c(c1)CCCC2,nt,-1.2,-4.8,4.6,0.9
CC(C)(C)S(=O)N1Cc2cc(C(=O)N3CCc4ccccc4C3)nc(-c3cccc(-c4cccnc4)c3)c2[C@@H]1CCO (some centres undefined),?,-6.4,nt,nt,nt
CCOC(=O)C1(CC2CC2)CCN(Cc2ccc(C(=O)OC)cc2)CC1,-120.3*,-22.4,-1.4,7.2,-1.4
Cc1cc(O)c(NC(=S)NC(=O)c2ccc(-c3ccc(Cl)cc3)o2)cc1C,-76.3*,-31.6,-34.0*,2.2,-2.1
CCOc1ccc(-n2c(C)cc(/C=N/Nc3nc(C)cc(=O)[nH]3)c2C)cc1,-28.7,-14.8,-35.3*,2.6,-4.1
CC1CCCN(C/C=C/c2ccccc2[N+](=O)[O-])C1 (centres undefined),-90.6*,-49.7,1.3,1.2,-6.8
CCN(CC)CCn1c(SCC(=O)Nc2ccc3c(c2)CCC3)nc2ccccc2c1=O,-18.8,-3.2,-31.8*,1.5,-3.7
CN(C)S(=O)(=O)N1CCN(CC(O)COc2ccc3cc(Br)ccc3c2)CC1 (centres undefined),21.0,3.8,-49.0*,14.4,-7.1
Cc1cc(C(=O)CN2C(=O)NC(c3ccccc3)(c3ccccc3)C2=O)c(C)n1Cc1ccco1,-0.8,1.1,-4.2,22.7,-3.0
COc1ccc(-n2c(=O)c3c4c(sc3n(Cc3ccccc3)c2=O)CN(C(C)=O)CC4)cc1OC,nt,-3.4,20.8,0.0,-0.8
COc1ccc(CN2CCc3ccccc3C2)cc1Br,-92.4*,-7.0,6.5,-3.5,-1.0
COc1ccc(S(=O)(=O)N2CCC(Nc3ccccc3Cl)CC2)cc1,1.8,0.0,-10.0,3.4,-3.3
Cc1ccc2[nH]c(C(=O)N3CCC(C(N)=O)CC3)cc2c1,15.0,1.5,-8.0,1.3,5.8
COc1cc(C(=O)NC(C)CCn2cccn2)ccc1OC1CCN(C(C)=O)CC1 (centres undefined),11.7,2.2,-7.8,4.2,-9.1
CCOc1ccc(-n2ccnc2SCC(=O)Nc2cc(C)on2)cc1,10.9,-4.2,6.4,0.7,1.2
Cc1ccc(Cn2nc(C)c(NC(=O)c3cc(C)no3)c2C)cc1,8.0,-2.1,-78.5*,2.2,nt
COc1cc(-c2cc(NC(C)=O)c3ncc(-c4ccccc4)n3c2)cc(OC)c1OC,53.8,6.1,nt,nt,nt
COc1ccc(C(=O)CCC(=O)NC2=NCCS2)cc1,0.3,-6.2,-3.6,6.0,-5.3
CC(C)CC1Nc2ncnc(N3CCN(c4ccccc4)CC3)c2N(Cc2ccc(Cl)cc2)C1=O (centres undefined),-23.1,-9.9,-0.3,0.2,1.5
CC(C)c1ccc(S(=O)(=O)N2CCN(CC(=O)Nc3ccc4c(c3)OCO4)CC2)cc1,-11.5,-0.6,-30.4*,5.5,-5.7
COc1ccc(-n2nnnc2SCC(=O)NCCc2ccccc2)cc1OC,0.0,-1.8,57.1,9.1,-4.9
CCn1c(SCC(=O)N(C)C2CCS(=O)(=O)C2)nnc1-c1ccccc1 (centres undefined),1.2,5.9,-64.5*,1.5,-12.8
COc1ccc(-c2noc(-c3ccc(NCc4ccco4)c([N+](=O)[O-])c3)n2)cc1,nt,9.8,-31.5*,2.2,1.8
CC(=O)Nc1cccc(NC(=O)Cc2cccs2)c1,-16.7,-2.5,-6.1,0.8,-2.8
SMILES,DRD3 antagonist,DRD3 agonist,D1 antagonist,D1 agonist,D1 potentiator
COc1ccc(C(=O)NC2CC2)cc1OC1CCN(Cc2ccccc2)CC1,-5.1,-1.7,-23.1,2.7,-16.9
CCOC(=O)c1c(CN2CCCCC2)n(C)c2cc(Br)c(O)c(CN(C)C)c12,-67.8*,-10.2,-22.0,0.8,-7.8
CC(=O)O[C@H]1C[C@@H]2CC[C@@H]3[C@H](CC[C@@]4(C)[C@H]3C[C@H](N3CC[N+](C)(C)CC3)[C@@H]4OC(C)=O)[C@@]2(C)C[C@@H]1N1CC[N+](C)(C)CC1,nt,12.3,nt,nt,nt
C=CCn1cc(CN2CCC(C(=O)Nc3cccc(-c4cccc(F)c4)c3)CC2)c(C)n1,0.0,-10.3,-38.6*,26.9,-8.3
Cc1cccc(OCCNc2cc(N3CCN(CCO)CC3)ccc2[N+](=O)[O-])c1,-57.7*,-12.8,0.0,7.2,1.4
Cc1csc(CN(C)C(=O)C2CCC(=O)N(CCN(C)C)C2)n1 (centres undefined),-0.7,-3.5,5.2,2.4,-0.3
N[C@@H](Cc1ccc(O)cc1)C(=O)Nc1ccc2ccccc2c1,15.8,4.6,-27.4,7.8,-6.9
CCCCC(O)c1ccccc1 (centres undefined),nt,0.5,nt,nt,nt
CNc1oc(Cc2cccc3ccccc23)nc1C#N,19.2,5.0,-10.4,0.3,5.7
CC1CCCCC1NS(=O)(=O)c1ccc(S(=O)(=O)N2CCN(CCC#N)CC2)cc1 (centres undefined),15.5,-2.1,-34.9*,5.5,-8.7
Cn1c(CCCNC(=O)c2ccccc2)nc2ccccc21,-53.9*,0.3,-20.2,-3.7,-11.6
O=C(NCC[C@H]1CC[C@@H](NC(=O)C2CCC2)[C@@H](CO)O1)c1cc(Cl)cc(Cl)c1,3.6,0.3,nt,nt,nt
C#CCOCCOCCOCCNc1nc(N2CCN(C(=O)CCCCCCCCCCNC(=O)[C@H]([C@@H](C)CC)n3cc(CCCCCN)nn3)CC2)nc(N2CCN(C(=O)CCCCCCCCCCNC(=O)[C@H](CO)n3cc(CCCCCN)nn3)CC2)n1,-19.8,0.9,92.1,50.1*,22.6
COc1ccc(NC(=O)C(C)Oc2ccc(/C(C)=N\O)cc2)cc1 (centres undefined),17.9,2.9,-1.4,51.3*,-1.6
Clc1ccc(OCc2nc(-c3ccc(Br)o3)no2)cc1,-12.8,-0.8,-40.0*,2.1,-1.7
Cc1cccc(NC(=O)c2ccc(C3SCC(=O)N3CCc3ccccc3)cc2)c1 (centres undefined),-25.2,-17.3,-1.8,1.8,-0.6
Cc1onc(-c2ccccc2Cl)c1C(=O)NCc1nc(-c2ccc(C(F)(F)F)cc2)no1,5.0,-1.9,-37.5*,8.8,1.0
O=C(N/N=C/c1c[nH]c2ccc(Br)cc12)c1ccncc1,-20.8,-3.0,14.9,0.6,-3.4
COc1ccc(C(c2nnnn2-c2ccc(OC)cc2)N2CCN(C/C=C/c3ccccc3)CC2)cc1 (centres undefined),-89.2*,-13.8,nt,nt,nt
CCOC(=O)N1CCC(Nc2c(Nc3ccc(C)c(C)c3)c(=O)c2=O)CC1,-71.3*,-68.1,-18.4,1.8,-4.2
COc1ccccc1N1CCN(CCC(=O)Nc2ccc3c(c2)OCO3)CC1,-89.6*,-5.9,-11.2,0.0,-7.3
O=C(CN1CCC(NC(=O)c2ccco2)CC1)Nc1ccccc1C(F)(F)F,-0.5,3.9,-1.6,2.0,0.5
Nc1nc(Nc2ccccc2F)sc1C(=O)c1ccc(Cl)cc1,nt,-0.4,13.7,0.2,-6.2
